Source: PubChem (several laboratories)
EP2 modulator: EP2 receptor modulators, cAMP readout, primary screen, cell-based, HTRF cAMP, PGE2 stimulation; Prostaglandin E2 receptor EP2 subtype (Homo sapiens), P43116; EP2-expressing cells, cAMP HTRF FRET, PGE2 co-stimulation; induction, % at 25 µM; 260,000 compounds, 0.83% hits; AID 940, 2007;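 active = compounds whose cAMP rise, as percent of the full-agonist control response, exceeds 60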;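 note: rat C6 glioma line stably carrying human EP2 under a CMV promoter; the protocol text gives 20 µM as final concentration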
Target sequence (P43116 whole entry, looked up): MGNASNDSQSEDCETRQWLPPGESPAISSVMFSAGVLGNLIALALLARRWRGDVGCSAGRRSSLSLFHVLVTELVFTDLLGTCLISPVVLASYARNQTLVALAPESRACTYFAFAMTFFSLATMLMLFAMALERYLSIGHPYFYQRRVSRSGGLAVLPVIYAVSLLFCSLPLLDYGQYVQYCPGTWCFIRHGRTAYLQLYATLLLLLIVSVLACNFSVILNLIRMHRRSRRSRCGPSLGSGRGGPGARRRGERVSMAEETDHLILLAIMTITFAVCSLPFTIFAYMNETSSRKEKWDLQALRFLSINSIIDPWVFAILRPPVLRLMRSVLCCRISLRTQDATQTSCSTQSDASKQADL
Furin inh: human furin inhibitors, primary screen, biochemical, fluorescence intensity | AID 463115, 2010 | inhibition, % at 20 µM or 30 µM | purified furin, fluorogenic substrate cleavage | P09958 | 220,000 compounds, 0.061% hits; in the data active = inhibition above about 25%
Pf gametocyte: late stage P. falciparum gametocyte viability inhibitors, primary screen, ATP luminescence, HTS | 150,000 compounds, 0.065% hits | inhibition, % at 10.9 µM | P. falciparum stage V gametocytes, 24 h;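 active = inhibition above the mean plus 3 SD of compounds within the control limits, set per campaign, cut at about 38% in these data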
HSV augment: enhancers of HSV replication in host cells, fold increase, host cell viability; HSV replication augmentation in cells; maximum fold increase; 220,000 compounds, 0.005% hits; in the data active = maximum fold increase above about 1.5; inconclusive = no clear call, values can overlap the other calls; tested in PC3 cells
PGE2 EP2 inh: human EP2 receptor antagonists, primary screen, TR-FRET cAMP, C6 glioma cells; AID 1422, 2008; 260,000 compounds, 0.52% hits; C6 glioma cells expressing human EP2; cells stimulated with saturating PGE2; inhibition, % at 25 µM;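 active = percent inhibition above 40 after rounding to a whole number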;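 note: rat C6 glioma host cells with rolipram phosphodiesterase inhibitor present; the protocol text gives 20 µM as final concentration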
Of the large screens only hits and unclear results are named; the others gave an inactive call; ! = repeats disagree. The list is not random: actives were taken first. Their share in the collection is about 1.4%.

CC(=O)c1cccc(NS(=O)(=O)N(C)C)c1	none
C=C(C)C1Cc2c(C)nn(-c3ccccc3)c2C1 (centres undefined)	EP2 modulator 61 (no result: Pf gametocyte)
O=C(COC(=O)c1ccc(F)cc1)Nc1cc(S(=O)(=O)N2CCOCC2)ccc1N1CCCC1	none (no result: Pf gametocyte)
COc1cc(OC)cc(-c2cc3nc(C)c(CCC(=O)NCc4ccccc4)c(C)n3n2)c1	Pf gametocyte 39
COc1ccc(C(=O)CSc2nnc(-c3ccc(OC)c(OC)c3)o2)cc1	PGE2 EP2 inh 59 (no result: Furin inh, Pf gametocyte, HSV augment)
CC(C)(C)NC(=O)CSc1nc2ccccc2n1Cc1c(F)cccc1Cl	none (no result: Furin inh, Pf gametocyte, HSV augment)
CC(C)Oc1ccccc1Cn1c(=O)sc2ccccc21	EP2 modulator 83 (no result: Furin inh, Pf gametocyte, HSV augment)
O=C(Nc1ccc(N2CCN(C(=O)c3ccc(Cl)cc3)CC2)cc1)c1ccc([N+](=O)[O-])o1	PGE2 EP2 inh 121
S=C1SCN(CC2CC2)CN1CC1CC1	none
CC(=O)OC1CC[C@@]2(C)C(CCC3C2CC(=O)[C@@]2(C)C3CC3CC(C)=CC(=O)C32)C1 (some centres undefined)	none (no result: Pf gametocyte)
CCN(c1ccccc1)S(=O)(=O)c1ccc(Cl)c(NC(=O)Nc2ccc(Cl)cc2C#N)c1	EP2 modulator 61
CC1CCN(C(=O)C(Cc2ccccc2)n2cccc2)CC1 (centres undefined)	none (no result: Pf gametocyte)
CCOC(=O)c1c(NC(=O)CSc2nnnn2C)sc(C)c1C	none
CC1CC(C)CN(C(=O)C(Cc2ccccc2)n2cccc2)C1 (centres undefined)	EP2 modulator 62
CCN(CC)S(=O)(=O)c1ccc(N2CCOCC2)c(NC(=O)Cc2ccccc2F)c1	none
Nc1c(C(=O)O)sc2nc(-c3ccccc3)c3c(c12)CCCC3	none
CCOC(=O)C(=O)NNc1ccc(F)cc1	none
COc1ccc([C@@H](Nc2ncccn2)c2cc3c(cc2O)OCO3)cc1	PGE2 EP2 inh 53 (no result: Furin inh, Pf gametocyte, HSV augment)
CCSc1nc2ccccc2c(=O)n1Cc1ccc(F)cc1	EP2 modulator 65
CCCCCN=C(N)N/N=C/c1c[nH]c2ccc(OC)cc12	PGE2 EP2 inh 136! (no result: Furin inh, Pf gametocyte)
C=CCNc1nc(Nc2ccc(OC)cc2)nc(OCC)n1	EP2 modulator 62! (no result: Pf gametocyte)
COc1ccc(S(=O)(=O)N2c3ccccc3OCC2C(C)(C)C)cc1 (centres undefined)	EP2 modulator 62 (no result: HSV augment)
N/C(=N\OC(=O)COc1ccc2ccccc2c1Br)c1ccccn1	EP2 modulator 62
CC1CCc2c(sc3ncnc(SCC(=O)N4CCCC4)c23)C1 (centres undefined)	none (no result: Furin inh, Pf gametocyte, HSV augment)
CCOC(=O)c1cc2c(ccn2C)n1Cc1ccccc1C	EP2 modulator 62.0 (no result: Pf gametocyte)
CCCCOC(=O)C(C)Nc1n[nH]c(=S)[nH]c1=O (centres undefined)	none
O=[N+]([O-])c1cccc(-c2csc(N/N=C/c3cccc(O)c3)n2)c1	PGE2 EP2 inh 99
CCOC(=O)c1csc(N)c1-c1ccc([N+](=O)[O-])cc1	EP2 modulator 63
COc1ccc(S(=O)(=O)Nc2cc(C)c(O)cc2C(C)C)cc1	none
Cc1cc(=S)c2cc(Br)ccc2[nH]1	EP2 modulator 66 (no result: Furin inh, Pf gametocyte, HSV augment)
CCOC(=O)c1c(NC(=S)Nc2ccccc2)sc2c1CCCCC2	PGE2 EP2 inh 52.4 (no result: Pf gametocyte)
CCOC(=O)c1sc2nc(N3CCOCC3)c3c(c2c1N)CCCC3	none (no result: Pf gametocyte)
Nc1nc(-c2cccc([N+](=O)[O-])c2)cc(-c2cc(-c3cccc([N+](=O)[O-])c3)nc(N)n2)n1	PGE2 EP2 inh 44 (no result: Furin inh, Pf gametocyte, HSV augment)
COC(=O)c1cccc(C(=O)N2CCC(CO)(CCc3ccccc3)CC2)c1	none (no result: EP2 modulator, Furin inh, HSV augment, PGE2 EP2 inh)
O=C(/C=C/c1ccc2ccccc2c1)c1ccoc1	none (no result: Pf gametocyte)
COc1ccccc1C(=O)NCc1n[nH]c(=S)n1Cc1ccccc1	none
Cc1ccc(NC(=S)Nc2cccc(-c3n[nH]c(=S)o3)c2)cc1	PGE2 EP2 inh 41.7
